Assay [1] addresses Peroxisome proliferator-activated receptor delta (Homo sapiens) (UniProt Q03181). The assay can be described thus: qHTS assay for small molecule agonists of peroxisome proliferator-activated receptor delta signaling (AID 588534).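 Note: 0% = DMSO basal wells and 100% = positive control agonist at 10 µM.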 Summed up: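 Fluorescence from CCF4 substrate cleavage by beta-lactamase reporter, read 2 hrs at RT, measured agonist activity. Compounds were tested with 18 hrs exposure at 37 C. Concentration-response data fitted to Hill equation.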
A general note: In qHTS, concentration-response curves come from the screen itself.

In assay [2] the target is Vitamin D3 receptor (Homo sapiens) (UniProt P11473). The assay can be described thus: qHTS assay for small molecule agonists of vitamin D receptor signaling (AID 588543).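 Note: 0% = DMSO basal and 100% = reference agonist control.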 The gist of the method: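 Reporter cells (HEK293T, VDR-UAS-bla) were seeded in medium with 2% charcoal-stripped serum and incubated 5 h, then compounds in concentration series were added for 16 h at 37 °C. Stimulation was scaled between DMSO basal and 50 nM 1α,25-dihydroxyvitamin D3.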
Chain of Vitamin D3 receptor (Homo sapiens) (P11473 whole entry, looked up): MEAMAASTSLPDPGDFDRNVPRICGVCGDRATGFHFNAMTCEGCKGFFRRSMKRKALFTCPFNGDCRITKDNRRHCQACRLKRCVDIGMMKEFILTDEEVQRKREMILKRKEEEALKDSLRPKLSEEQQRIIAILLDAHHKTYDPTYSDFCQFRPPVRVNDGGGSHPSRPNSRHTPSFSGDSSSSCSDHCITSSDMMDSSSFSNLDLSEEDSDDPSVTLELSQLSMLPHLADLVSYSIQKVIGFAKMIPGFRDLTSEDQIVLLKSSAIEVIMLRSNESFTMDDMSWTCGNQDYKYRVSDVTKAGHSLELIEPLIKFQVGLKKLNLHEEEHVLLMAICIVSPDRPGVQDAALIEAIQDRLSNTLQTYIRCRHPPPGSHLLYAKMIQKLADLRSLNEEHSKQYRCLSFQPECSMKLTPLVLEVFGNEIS

For assay [3], the target named is Thyroid hormone receptor beta (Homo sapiens) (UniProt P10828). The assay can be described thus: qHTS assay for small molecule agonists of thyroid hormone receptor beta signaling (AID 588545). Summed up: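 Cells (2500/well) were seeded, incubated 4 hrs at 37 C, dosed with a compound series, incubated 18 hrs, loaded with CCF4 dye for 2 hrs at RT, then read for fluorescence. Data were scaled between DMSO (0%) and 10 nM T3 (100%).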
Chain of Thyroid hormone receptor beta (Homo sapiens) (P10828 whole entry, looked up): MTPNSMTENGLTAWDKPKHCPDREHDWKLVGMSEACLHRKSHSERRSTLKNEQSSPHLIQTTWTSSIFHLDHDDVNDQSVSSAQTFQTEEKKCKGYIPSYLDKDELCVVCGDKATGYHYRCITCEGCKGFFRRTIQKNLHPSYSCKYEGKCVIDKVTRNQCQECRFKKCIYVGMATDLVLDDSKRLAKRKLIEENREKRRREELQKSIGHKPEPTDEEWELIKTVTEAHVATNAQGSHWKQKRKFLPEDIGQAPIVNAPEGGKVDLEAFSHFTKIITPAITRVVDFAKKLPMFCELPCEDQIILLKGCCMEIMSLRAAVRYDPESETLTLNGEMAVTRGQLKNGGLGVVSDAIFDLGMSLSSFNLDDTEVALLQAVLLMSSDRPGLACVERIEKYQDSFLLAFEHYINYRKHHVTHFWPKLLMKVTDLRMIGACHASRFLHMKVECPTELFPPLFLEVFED

For assay [4] the target is unchanged. The assay can be described thus: qHTS assay for small molecule antagonists of thyroid hormone receptor beta signaling (AID 588547; active = well fitted inhibition curve with a large enough effect in the signal ratio, with a control signal flat, not every such curve was filed as active; the % refers to the signal ratio;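 note: cells stimulated with 0.4 nM T3 agonist during compound exposure; series mostly up to about 77 µM; % is set by controls: 0 for no effect and ±100 for the full control effect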). The settings on record: TR-UAS-bla HEK293, beta-lactamase ratio, antagonist mode, 18 h. Summed up:
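TR-UAS-bla GripTite HEK293 cells in 2% charcoal/dextran FBS medium; compounds 0.59 nM to 92 uM with T3 at 0.4nM final, 18 h at 37 C. Beta-lactamase read by CCF4 fluorescence (460/530 nm); Hill fits gave IC50 and efficacy.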

Assay [5] can be described thus: qHTS assay for small molecule agonists of the antioxidant response element (ARE) signaling pathway (AID 651741; active = well fitted activation curve with a large enough effect in the signal ratio; the % refers to the signal ratio; note: potency is the fitted concentration of half-maximal effect). The gist of the method:
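CellSensor ARE-bla HepG2 cells (2,000/well) carrying ARE-driven beta-lactamase, exposed 16 h at 37 C. LiveBLAzer B/G FRET substrate added for 2 h at room temperature; fluorescence intensity read.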

Assay [6] in a line: qHTS assay for small molecule activators of the nuclear factor-kappa B (NF-kB) signaling pathway (AID 651749; active = well fitted activation curve with a large enough effect in the signal ratio; the % refers to the signal ratio; note: series mostly up to about 77 µM; % of control where 0% means no effect). The settings on record: NF-kB-bla ME-180 cells, beta-lactamase FRET ratio, 16 h; activation: stronger effect = higher value. Summed up: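 NF-kB-bla ME-180 cells carrying a beta-lactamase reporter under an NF-kB response element, 2,000 cells/well, exposed to compound for 16 hr at 37C; FRET-based beta-lactamase fluorescence read-out of pathway activation.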

Assay [7] is described as follows: qHTS assay for environmental chemicals that activate the Aryl hydrocarbon Receptor (AhR) signaling pathway (AID 651777; active = well fitted curve in the direction sought with a large enough effect; an effect the other way counts as inactive or inconclusive; note: nearly all actives have a fitted effect of over 15% in size; note: potency is the fitted concentration of half-maximal effect; for activation: % of control where 0% means no effect). The settings on record: 1A2-DRE human hepatoma cells, luciferase, 24 h; activation: stronger effect = higher value. The gist of the method: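 Measured luciferase activity, read 30 min after One-Glo addition at room temperature, from human hepatoma cells bearing a dioxin response element–CYP1A2 promoter reporter and exposed to compound for 24 hr at 37 C.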

Assay [8] addresses Peroxisome proliferator-activated receptor alpha (Homo sapiens) (UniProt Q07869). The assay can be described thus: qHTS assay for small molecule agonists of the peroxisome proliferator-activated receptor alpha (PPARalpha) signaling pathway (AID 651778; active = well fitted curve in the direction sought with a large enough effect; an effect the other way counts as inactive or inconclusive; note: % of control where 0% means no effect). The settings on record: PathHunter PPARalpha complementation, chemiluminescence, 6 h; max response: stronger effect = higher value. Summed up:
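Enzyme-fragment complementation assay in which ligand-bound PPARalpha translocates and forms an active enzyme that generates chemiluminescence. Cells were plated overnight, exposed to compound for 6 hr at 37 C, and then given detection reagent for 60 min at room temperature.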

The nature of assay [9]: qHTS assay for small molecule agonists of the antioxidant response element (ARE) signaling pathway measured by Nrf2-dependant transcriptional activity - cell viability counter screen (AID 720653; active = well fitted curve in the direction sought with a large enough effect in the repeat runs; an effect the other way counts as inactive or inconclusive; note: % is set by controls: 0 for no effect and ±100 for the full control effect). The settings on record: ARE-bla HepG2 viability, CellTiter-Glo ATP luminescence, 16 h; max response: stronger effect = lower value. Summed up:
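ARE-bla HepG2 cells treated with compounds for 16 h at 37C; this counter screen measures viability as intracellular ATP by CellTiter-Glo luminescence after 30 min at room temperature.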

Assay [10] in a line: qHTS assay for cell viability of HEK293 cells (AID 743288; active = well fitted curve in the direction sought with a large enough effect; an effect the other way counts as inactive or inconclusive; note: % is set by controls: 0 for no effect and ±100 for the full control effect; nearly all actives have a fitted effect of over 50% in size). The settings on record: ATP luminescence (CellTiter-Glo), 18 h; max response: stronger effect = lower value. Summed up: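 HEK293 parental, 2,000 cells/well; ≥5 h pre-incubation 37 C; pintool compound addition; 18 h, 37 C; CellTiter-Glo 30 min RT; luminescence read.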
Assay [11] has as its target Bile acid receptor (Homo sapiens) (UniProt Q96RI1). The assay can be described thus: qHTS assay for small molecule antagonists of farnesoid X receptor signaling (AID 588526). Note: % is set by controls: 0 for no effect and ±100 for the full control effect. Summed up: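 Antagonist mode: titrated compounds tested against chenodeoxycholic acid stimulation (normalized to 50 uM CDCA and DMSO) in GeneBLAzer HEK293T cells for 16 h. Beta-lactamase read by CCF4 fluorescence; IC50 from Hill fits.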

Assay [12] has the same target. The assay can be described thus: qHTS assay for small molecule agonists of farnesoid X receptor signaling (AID 588527).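 Note: series mostly up to about 77 µM; 0% = vehicle basal and 100% = reference agonist.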 The settings on record: HEK293T FXR-UAS-bla, beta-lactamase ratio, 16 h; activation: stronger effect = higher value. The gist of the method:
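Quantitative HTS used FXR-UAS-bla HEK293T cells with 16 h compound incubation at 37 C. EC50 values came from concentration-response curves normalized to chenodeoxycholic acid.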

Assay [13] deals with Vitamin D3 receptor (Homo sapiens) (UniProt P11473). The assay can be described thus: qHTS assay for small molecule antagonists of vitamin D receptor signaling (AID 588541).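 Note: receptor activated by calcitriol during compound treatment; series mostly up to about 77 µM; % is set by controls: 0 for no effect and ±100 for the full control effect.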 The gist of the method:
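VDR-UAS-bla HEK293T cells in 2% charcoal-stripped FBS were stimulated with 1-alpha,25-dihydroxyvitamin D3 (3 nM final) plus compound for 16 h at 37 C. The beta-lactamase CCF4 readout was normalized to 50 nM agonist and DMSO, and Hill fits gave IC50.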

A short description of assay [14]: qHTS assay for small molecule antagonists of retinoid X receptor alpha signaling (AID 588546; active = well fitted inhibition curve with a large enough effect in the signal ratio, with a control signal flat, not every such curve was filed as active; the % refers to the signal ratio). The settings on record: HEK293T RXRa-UAS-bla, beta-lactamase ratio, antagonist mode; measured here: W530 green channel, cytotoxicity proxy. Summed up: (§1)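 Beta-lactamase reporter inhibition, read as CCF4 fluorescence ratio (ex 405, em 460/530 nm) after 2 h at RT. HEK293T UAS-bla cells, 2500/well, were stimulated with 9-cis-RA at 500 or 100 nM final alongside test compound for 18 h at 37 C.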

The target of assay [15] is Retinoic acid receptor RXR-alpha (Homo sapiens) (UniProt P19793). The assay is described as above. The settings on record: HEK293T RXRa-UAS-bla, beta-lactamase ratio, antagonist mode. Summed up: as §1
Chain of Retinoic acid receptor RXR-alpha (Homo sapiens) (P19793 whole entry, looked up): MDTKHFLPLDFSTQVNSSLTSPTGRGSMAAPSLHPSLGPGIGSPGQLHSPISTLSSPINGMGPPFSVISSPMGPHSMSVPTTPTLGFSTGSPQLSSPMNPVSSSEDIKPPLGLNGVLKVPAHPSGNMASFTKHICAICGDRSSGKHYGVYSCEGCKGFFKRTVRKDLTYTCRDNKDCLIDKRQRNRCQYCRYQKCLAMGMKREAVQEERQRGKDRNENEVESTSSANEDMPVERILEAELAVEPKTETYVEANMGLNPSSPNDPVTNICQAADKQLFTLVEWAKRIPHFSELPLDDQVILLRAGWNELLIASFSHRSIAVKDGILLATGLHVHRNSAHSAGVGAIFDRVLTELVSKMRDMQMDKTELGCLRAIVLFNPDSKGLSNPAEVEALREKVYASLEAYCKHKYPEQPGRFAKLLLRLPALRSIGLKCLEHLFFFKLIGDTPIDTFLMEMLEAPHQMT
Assay [16] is described as follows: qHTS assay for cell viability of the p53RE-bla HCT-116 cell line (AID 743292; active = well fitted curve in the direction sought with a large enough effect; an effect the other way counts as inactive or inconclusive; note: % is set by controls: 0 for no effect and ±100 for the full control effect; nearly all actives have a fitted effect of over 55% in size). Summed up:
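Intracellular ATP of p53RE-bla HCT-116 cells measured by luciferase luminescence following 16 h compound incubation at 37 C; DMSO-only wells served as vehicle controls.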

The target in assay [17] is Glucocorticoid receptor (Homo sapiens) (UniProt P04150). The assay can be described thus: qHTS assay for small molecule agonists of glucocorticoid receptor signaling (AID 588532; active = well fitted curve in the direction sought with a large enough effect in the signal ratio, with a control signal flat; the % refers to the signal ratio;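 note: 100% = dexamethasone at 0.1 µM and 0% = DMSO only wells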). The settings on record: HeLa MMTV-bla, beta-lactamase ratio, agonist, 18 h; activation: stronger effect = higher value, percent of dexamethasone control, DMSO zero. The gist of the method: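 HeLa GRE-bla reporter cells; 18 h compound exposure at 37 C; 2 h CCF4 loading at room temperature; fluorescence at 460 and 530 nm; EC50 by Hill equation.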
Chain of Glucocorticoid receptor (Homo sapiens) (P04150 whole entry, looked up): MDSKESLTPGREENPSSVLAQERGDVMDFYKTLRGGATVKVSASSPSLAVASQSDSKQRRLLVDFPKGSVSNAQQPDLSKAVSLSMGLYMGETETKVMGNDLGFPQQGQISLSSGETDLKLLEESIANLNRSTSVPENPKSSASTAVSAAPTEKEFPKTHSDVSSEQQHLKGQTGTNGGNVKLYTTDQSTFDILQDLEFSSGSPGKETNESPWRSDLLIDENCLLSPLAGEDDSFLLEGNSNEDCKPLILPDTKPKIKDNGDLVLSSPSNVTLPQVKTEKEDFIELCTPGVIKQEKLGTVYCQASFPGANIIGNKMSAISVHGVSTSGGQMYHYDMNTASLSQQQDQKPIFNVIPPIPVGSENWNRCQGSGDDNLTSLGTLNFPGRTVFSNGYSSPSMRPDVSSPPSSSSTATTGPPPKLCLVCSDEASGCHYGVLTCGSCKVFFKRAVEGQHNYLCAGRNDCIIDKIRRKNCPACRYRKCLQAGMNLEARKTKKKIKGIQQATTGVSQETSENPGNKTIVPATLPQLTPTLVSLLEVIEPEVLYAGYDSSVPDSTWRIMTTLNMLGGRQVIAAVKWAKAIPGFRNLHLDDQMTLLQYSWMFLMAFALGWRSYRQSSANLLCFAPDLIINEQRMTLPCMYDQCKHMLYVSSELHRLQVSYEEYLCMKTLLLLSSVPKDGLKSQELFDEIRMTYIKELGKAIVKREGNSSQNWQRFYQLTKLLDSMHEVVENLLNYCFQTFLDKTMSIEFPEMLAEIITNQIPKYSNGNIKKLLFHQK

A short description of assay [18]: qHTS assay for small molecule activators of the p53 signaling pathway (AID 651743; active = well fitted activation curve with a large enough effect in the signal ratio, not every such curve was filed as active; the % refers to the signal ratio; note: series mostly up to about 92 µM; % of control where 0% means no effect). The settings on record: HCT-116 p53RE-bla, beta-lactamase FRET ratio, 16 h; activation: stronger effect = higher value. Summed up:
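p53RE-bla HCT-116 cells carrying a beta-lactamase reporter under p53 response elements were exposed to compounds for 16 hours at 37 C. Reporter activity read as fluorescence after 2 hours at room temperature with LiveBLAzer B/G FRET substrate.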

Assay [19] can be described thus: qHTS assay for small molecule agonists of the antioxidant response element (ARE) signaling pathway measured by Nrf2-dependant transcriptional activity (AID 720636; active = well fitted curve in the direction sought with a large enough effect in the repeat runs; an effect the other way counts as inactive or inconclusive;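 note: HepG2 cells with an ARE-driven luciferase reporter; % of control where 0% means no effect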). Summed up:
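In HepG2 cells engineered with an Nrf2-responsive luciferase gene, ARE induction was quantified as luminescence after 16 hr compound treatment at 37 C.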

In assay [20] the target is Nuclear receptor subfamily 1 group I member 2 (Rattus norvegicus) (UniProt Q9R1A7). The assay can be described thus: qHTS assay for small molecule activators of the rat pregnane X receptor (rPXR) signaling pathway (AID 651751; call rule not given here; note: 0% is about no effect). The settings on record: rPXR reporter cells, luciferase (One-Glo), 24 h.
Chain of Nuclear receptor subfamily 1 group I member 2 (Rattus norvegicus) (Q9R1A7 whole entry, looked up): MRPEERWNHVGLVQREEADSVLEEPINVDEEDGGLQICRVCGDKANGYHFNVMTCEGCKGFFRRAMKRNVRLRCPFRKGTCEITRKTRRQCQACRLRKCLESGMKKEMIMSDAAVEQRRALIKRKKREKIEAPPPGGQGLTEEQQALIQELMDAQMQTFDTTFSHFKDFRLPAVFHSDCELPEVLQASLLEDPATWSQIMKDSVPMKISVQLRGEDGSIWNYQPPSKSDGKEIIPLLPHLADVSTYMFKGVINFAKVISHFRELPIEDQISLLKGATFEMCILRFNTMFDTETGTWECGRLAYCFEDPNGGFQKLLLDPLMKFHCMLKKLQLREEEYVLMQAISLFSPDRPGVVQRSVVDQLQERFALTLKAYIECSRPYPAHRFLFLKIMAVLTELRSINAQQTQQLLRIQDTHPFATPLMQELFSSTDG

Molecules are shown by their SMILES. Records with an inconclusive call do not appear. The source made the active and inactive calls. Unless noted, calls come from the whole dose curve.

Chain of Peroxisome proliferator-activated receptor alpha (Homo sapiens) (Q07869 whole entry, looked up, the tested form may be a part): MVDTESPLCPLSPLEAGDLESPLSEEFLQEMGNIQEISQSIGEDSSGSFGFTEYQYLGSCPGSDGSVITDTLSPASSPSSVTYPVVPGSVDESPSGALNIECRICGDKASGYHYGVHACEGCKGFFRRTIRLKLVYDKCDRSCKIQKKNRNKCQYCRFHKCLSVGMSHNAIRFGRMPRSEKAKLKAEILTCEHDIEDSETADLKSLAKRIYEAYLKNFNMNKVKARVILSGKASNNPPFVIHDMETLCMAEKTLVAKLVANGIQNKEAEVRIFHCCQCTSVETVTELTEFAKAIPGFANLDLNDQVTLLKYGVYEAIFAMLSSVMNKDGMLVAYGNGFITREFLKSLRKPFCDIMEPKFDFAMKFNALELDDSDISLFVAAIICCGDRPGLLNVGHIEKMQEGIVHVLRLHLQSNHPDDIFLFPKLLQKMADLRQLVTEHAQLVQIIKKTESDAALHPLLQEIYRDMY
Chain of Bile acid receptor (Homo sapiens) (Q96RI1 whole entry, looked up): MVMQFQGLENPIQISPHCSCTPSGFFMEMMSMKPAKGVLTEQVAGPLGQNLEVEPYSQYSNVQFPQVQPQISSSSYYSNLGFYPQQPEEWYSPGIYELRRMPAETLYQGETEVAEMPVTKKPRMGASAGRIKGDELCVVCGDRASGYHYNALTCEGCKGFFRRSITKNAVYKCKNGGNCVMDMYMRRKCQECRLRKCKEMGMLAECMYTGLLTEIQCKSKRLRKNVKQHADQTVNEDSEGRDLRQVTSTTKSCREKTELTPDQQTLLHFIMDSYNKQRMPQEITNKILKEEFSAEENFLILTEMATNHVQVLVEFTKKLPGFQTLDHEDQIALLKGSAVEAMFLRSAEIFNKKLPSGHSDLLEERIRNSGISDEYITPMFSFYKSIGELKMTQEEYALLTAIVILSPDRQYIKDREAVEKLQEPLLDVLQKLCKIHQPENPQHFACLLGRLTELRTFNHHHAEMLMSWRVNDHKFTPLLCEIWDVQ
Chain of Peroxisome proliferator-activated receptor delta (Homo sapiens) (Q03181 whole entry, looked up): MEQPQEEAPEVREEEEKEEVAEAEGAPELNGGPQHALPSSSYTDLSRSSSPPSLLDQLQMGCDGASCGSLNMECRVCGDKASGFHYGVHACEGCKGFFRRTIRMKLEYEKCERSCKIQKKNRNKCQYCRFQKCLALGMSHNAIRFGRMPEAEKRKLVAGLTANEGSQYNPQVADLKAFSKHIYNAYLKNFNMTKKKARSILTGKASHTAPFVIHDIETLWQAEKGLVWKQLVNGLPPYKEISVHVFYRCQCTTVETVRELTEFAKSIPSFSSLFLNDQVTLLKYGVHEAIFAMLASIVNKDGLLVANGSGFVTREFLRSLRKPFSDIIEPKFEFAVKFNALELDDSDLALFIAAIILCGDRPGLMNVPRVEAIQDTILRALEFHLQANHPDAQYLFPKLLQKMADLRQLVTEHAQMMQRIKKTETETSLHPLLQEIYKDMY

For the compound `CCOc1cc(C(C)(C)C)ccc1C1COC(c2c(F)cccc2F)=N1` (configuration not stated), the compound was classed as inactive in assay [1] and in assay [2]. Moreover, in assay [3], the Potency entry was “inactive”. Moreover, in assay [4], the activity change % (negative = inhibition) was -28.7% (inactive). In addition, in [5], the Potency is 12.2 µM (active). The activation in assay [6] is 3.07% (inactive); in assay [7] it was 6.58% (inactive). The max response in [8] is 6.72% (inactive); in [9], -8.55% (inactive); in assay [10] it was -20% (inactive).
Consider `Cc1cc(C2CC2)nc(Nc2ccccc2)n1`, for which the Potency entry in [11], in [13], in assay [3] and in assay [16] was “inactive” in each case. Also, the activation in assay [12] is -4.1% (inactive). Also, the result in assay [1] and in [2] was inactive. Further, the max response in assay [14] was -2.59%; in [15] it was -23.3% (inactive); in [8], 5.58% (inactive); in assay [9], 0.0652% (inactive). The activity change % (negative = inhibition) in assay [4] was -20% (inactive). Besides, the Potency in assay [5] was 54.5 µM (active).
In the case of `CNc1cnn(-c2cccc(C(F)(F)F)c2)c(=O)c1Cl`, the Potency result in [11], in assay [13], in [3] and in assay [16] was “inactive” each time. In addition, the activation is -1.1% (inactive) in [12], -4.87% (inactive) in assay [17], 1.24% (inactive) in assay [18] and -1.53% (inactive) in assay [6]. Moreover, the result in assay [1] and in [2] was inactive. Besides, the max response in assay [14] was -2.6%; in [15], 8.14% (inactive); in assay [8], -1.19% (inactive); in assay [9], 3.99% (inactive); in assay [10], -7.33% (inactive). The activity change % (negative = inhibition) in assay [4] was 8.76% (inactive).
`CSc1nnc(C(C)(C)C)c(=O)n1N`: the Potency result in assay [11], in assay [13], in [3], in assay [19] and in assay [16] was “inactive” each time. Further, the activation in [12] was -6.5% (inactive); in [17], -5.36% (inactive); in [18], -4.16% (inactive); in [6], -0.061% (inactive). For the same compound, the compound was classed as inactive in assay [1] and in assay [2]. Besides, the max response in assay [14] was -12%; in assay [8] it was -2.71% (inactive); in [9], 6.99% (inactive); in [10] it was -4.13% (inactive); in [20], 0.612% (inactive). In assay [4], the activity change % (negative = inhibition) was -9.71% (inactive).
For `CCOC(=O)COc1cc(-c2nn(C)c(OC(F)F)c2Cl)c(F)cc1Cl`, the figures for the activation in assay [17], in [18] and in [6] were -3.65% (inactive), -1.21% (inactive) and 1.18% (inactive), respectively. For the same compound, the Potency entry in assay [13], in assay [3], in assay [19] and in assay [16] was “inactive” throughout. Besides, the max response in [14] is 16.9%; in assay [15] it was -15.1% (inactive); in [8] it was -0.355% (inactive); in [9], 13.2% (inactive); in assay [10], -5.44% (inactive); in assay [20], 0.553% (inactive). The activity change % (negative = inhibition) in [4] is 7.86% (inactive). In [7], the Potency was 44.7 µM (active).
Turning to `c1ccc2c(c1)[nH]c1ccccc12`, the compound was called inactive in assay [1].

For the origin of these results see PubChem BioAssay (NCATS).
